PubChem BioAssay AID720517 (National Center for Advancing Translational Sciences (NCATS), 2013)
Inconclusive results are not listed. Entries that show only a call come without a potency. Activity calls are given as the source filed them. The call rests on the fitted dose curve; in most records, active means well fitted activation curve with a large enough effect; inconclusive means small, poorly fitted or top-dose-only effect; inactive means flat fitted curve, though single readings scatter.

Test: qHTS for Inhibitors of Cell Surface uPA Generation: FP59 Counterscreen for Cherry-picked Compounds
Conditions: FP59 anthrax toxin cytotoxicity counterscreen, cells; series mostly up to 115 µM

| SMILES | Potency |
| --- | --- |
| CC1(NC(=O)CSc2nnc(-c3c[nH]c4ccccc34)n2C2CC2)CCS(=O)(=O)C1 (stereo not drawn) | inactive |
| COc1ccc(/C=N/NC(=O)COc2ccc3ccccc3c2)c(C(=O)O)c1OC | inactive |
| O=S(=O)(NCCc1ccccc1F)c1cccc(S(=O)(=O)N2CCOCC2)c1 | inactive |
| Cc1cc(N)n(Cc2ccc(Cl)cc2)n1 | inactive |
| CNC(=S)N1C2CCCC1CC(NC(=O)c1ccc(F)cc1)C2 (stereo not drawn) | inactive |
| Cc1noc(C)c1CSCC(=O)Nc1cc(Cl)ccc1N1CCCCC1 | inactive |
| CN(C)c1cccc(Oc2nc3c(c(=O)n(C)c(=O)n3C)n2C)c1 | inactive |
| Cc1ccccc1C(=O)NCC(=O)Nc1ccc(C)c(S(=O)(=O)N2CCCCCC2)c1 | inactive |
| COc1ccc(S(=O)(=O)N2CCOCC2)cc1NC(=O)CN1C(=O)NC2(CCCC2)C1=O | inactive |
| Cc1ccccc1OCCC(=O)NNC(=O)c1ccccc1F | inactive |
| O=C(COC(=O)/C=C/c1cccc(F)c1)Nc1ccccc1 | inactive |
| O=C(CN1C(=O)CSCC1=O)NCc1ccc(F)cc1 | inactive |
| C=CCn1c(C)cc(C(=O)COC(=O)/C=C/c2cccc(OC)c2)c1C | inactive |
| CCOc1ccc(C(=O)NCCO)cc1 | inactive |
| CN(C)S(=O)(=O)c1cccc(C(=O)OCC(=O)NCc2ccc3c(c2)OCO3)c1 | inactive |
| NC(=O)C1CCN(C(=O)c2cccc3ccccc23)CC1 | inactive |
| CC1(C)S[C@@H]2[C@H](NC(=O)C(C(=O)O)c3ccccc3)C(=O)N2[C@H]1C(=O)O (stereo partly drawn) | inactive |
| C[C@H](CO)N1C[C@H](C)[C@@H](CN(C)C(=O)Nc2ccccc2)Oc2ccc(NC(=O)Cn3cnnn3)cc2C1=O | inactive |
